From PubChem
ADAM17 inh: ADAM17 inhibition, QFRET primary screen. P78536. recombinant ADAM17, EDANS/DABCYL FRET peptide cleavage. inhibition, % at 6.95 µM. 370,000 tested, 0.83% active;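 active means inhibition above the mean of compounds lying between control limits plus 3 SD, set per campaign, cut at about 8.5% in these data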;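 further: 0% = DMSO-only wells as the low control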
GRIN3A LBD mod: modulates the human NR3A ligand-binding domain. NR3A LBD differential scanning fluorimetry, Tm shift; 0% = protein alone, 100% = glycine-bound protein. Tm shift relative to glycine control, % at 25 µM. 340,000 tested, 2.5% active. AID 1259313;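 active means melting temperature shift of at least 10% of the positive control shift, at one fixed dose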
FAS-TE inh: FAS thioesterase (human) inhibition. P49327. recombinant FAS-TE, OMFH fluorogenic substrate, fluorescence endpoint. inhibition, % at 15 µM. 360,000 tested, 0.67% active. AID 602261;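 active means compounds whose normalised, plate-corrected inhibition of enzyme fluorescence in the single-dose primary screen is 50% or more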;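 further: 0% = DMSO with enzyme and 100% = substrate without enzyme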
sPLA2-III inh: Blocks human group III sPLA2 activity; QFRET BODIPY PC-A2 liposome hydrolysis, fluorescence; inhibition, % at 12.2 µM; 370,000 tested, 0.56% active; AID 743126;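 active means inhibition above mean plus 3 SD of compounds lying within the high and low control bounds, cut at about 19% in these data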;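 further: 0% = median of test compound wells and 100% = no enzyme DMSO wells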
ADAM10 inh: ADAM10 inhibition, QFRET primary screen; 370,000 tested, 0.62% active; inhibition, % at 7 µM; AID 720582; recombinant ADAM10, EDANS/DABCYL FRET peptide cleavage, 3 h; O14672;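 active means inhibition above a per-campaign cutoff equal to the mean of compounds falling between control-based bounds plus 3 SD, cut at about 20% in these data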;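 further: 0% = DMSO wells while the 100% control is not disclosed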
Starred values were filed as active, the others as inactive; · = no result given; ! = not active in a repeat. Compounds with a hit are over-represented: about 4.3% of the library has one in this group of screens.

SMILES	ADAM17 inh	GRIN3A LBD mod	FAS-TE inh	sPLA2-III inh	ADAM10 inh
O=[N+]([O-])c1ccc(N2CCN(S(=O)(=O)c3ccccc3)CC2)cc1NCC1CCCO1 (configuration not stated)	0	2	27	2	5
CSc1cccc(NS(=O)(=O)c2ccccc2)c1	-5	20*	4	-6	6
C#CCNC(=O)C[C@H]1C[C@@]2(C(=O)OC)C(=C[C@H](COCc3ccccc3)O[C@@H]2C)N(Cc2cccc3ccccc23)C1=O	0	·	·	-10	3
Cc1ccc(N(CC(O)Cn2c3ccccc3c3ccccc32)S(C)(=O)=O)cc1 (configuration not stated)	5	3	19	-39	19
O=C(Nc1ccc(Cl)cc1)Nc1ccc(N2CCOCC2)cc1	2	11*	-1	11	1
N=c1c2c(-c3ccccc3)c(-c3ccccc3)n(Cc3ccccc3)c2ncn1C1CCOCC1	-6	·	·	5	-5
COc1cccc(-c2nnc3sc(-c4ccc(Br)o4)nn23)c1	-1	·	·	2	-2
CCCCCCn1c(=O)c(-c2ccccc2)c(O)c2ccccc21	-6	12*	-6	-21	-7
O=C(CNc1cccc(F)c1)Nc1cccc(S(=O)(=O)N2CCCCC2)c1	0	14*	-4	1	2
Cn1nc(C(F)(F)F)c2cc(C(=O)Nc3ccc(F)cc3)sc21	4	0	18	-7	12
O=CNNC(=O)c1cccc([N+](=O)[O-])c1	3	-1	-1	13	-7
CC(CCN1CCC(C(O)(c2ccccc2)c2ccccc2)CC1)Oc1ccc(OC(F)(F)F)cc1 (configuration not stated)	7	·	·	-19	10
O=C(Nc1cccc(Cl)c1)c1ccc(F)c(S(=O)(=O)NCc2cccs2)c1	6	13*	17	-35	14
Cn1c(=O)cc(OCCCC(=O)Nc2cc(-c3cn[nH]c3)ccn2)c2ccccc21	-4	·	·	-3	0
CN1CCN(S(=O)(=O)c2ccc(Cl)cc2)CC1	2	14*!	-6	2	-9
COc1ccc(NS(=O)(=O)c2cc(NC(=O)c3nc4nc(C)cc(C)n4n3)ccc2C)cc1	0	12*	3	-3	-4
Cc1ccc(S(=O)(=O)N2CC(O)CC2C(=O)OCC(=O)c2ccccc2Cl)cc1C (configuration not stated)	-3	25*	5	-16	-4
CCOc1cc(C2C(C#N)=C(N)OC(C)=C2C(C)=O)c(Br)c(Br)c1OC(C)C (configuration not stated)	·	-3	72*	·	·
CC(C)(C)N1Cc2nnn(CC3CCCCC3)c2-c2ccccc2S1(=O)=O	4	·	·	-2	11
CCOC(=O)C1=CN(Cc2cccc(F)c2)S(=O)(=O)NC1c1cccc(OC)c1 (configuration not stated)	-4	1	14	-17	-3
CCOC(=O)c1c(NC(=S)Nc2ccccc2)sc2c1CC(C)(C)SC2	-6	13*	17	-2	-30
O=C(Cc1cccc(NC(=O)C2CCN(S(=O)(=O)c3cccc([N+](=O)[O-])c3)CC2)c1)Nc1cccc(C(=O)N2CCCCC2)c1	0	11*	18	-10	5
CC(C)c1c(C(=O)N/N=C/c2ccc3c(c2)OCO3)nnn1-c1nonc1N	-1	28*	3	-4	5
Cc1ccc(C(=O)C2=C(O)C(=O)N(c3ncccn3)C2c2ccc(Cl)cc2)o1 (configuration not stated)	-9	13*	10	-13	-15
COc1ccc(CNC(=S)OC2CCC23CCC(c2ccccc2)CC3)cc1 (configuration not stated)	2	·	·	3	4
SMILES	ADAM17 inh	GRIN3A LBD mod	FAS-TE inh	sPLA2-III inh	ADAM10 inh
COc1ccccc1CN(C)C(=O)C1CCCN(c2nc3ccccc3o2)C1 (configuration not stated)	4	·	·	-6	-6
O=C(CCc1nc(-c2ccccc2F)no1)NCCN1CCOCC1	4	14*	-6	4	4
O=C(O)COc1ccccc1/C=N/Nc1ccc(S(=O)(=O)Nc2ccc(Cl)cc2)cc1[N+](=O)[O-]	4	10*	28	-38	4
CCOc1ccc(S(=O)(=O)N2CCC(C(=O)N3CCc4ccccc4C3)CC2)cc1	-2	20*	17	-15	3
Cc1sc(NC(=O)c2cc(-c3ccccc3)nc3ccccc23)c(C(N)=O)c1C	-2	17*	25	-7	-11
O=C(/C=C/c1ccccc1)CC(=O)c1ccccc1O	-27	13*	2	-10	-78
O=C(Nc1ccc(S(=O)(=O)N2CCOCC2)cc1)c1ccc([N+](=O)[O-])s1	1	29*	-3	-5	1
Cc1ccc(-c2nnn3c2nc(NC(C)C)c2ccccc23)cc1	-11	23*	12	2	-34
CC(C)(C)OC(=O)N1CCC[C@H]1c1nnc(SCC(=O)Nc2ccc(Br)cc2)o1	-1	29*	1	-33	1
CCCn1c(CN(Cc2ccccc2)Cc2ccccc2)nc2c1c(=O)n(C)c(=O)n2C	·	14*	26	·	·
CCNC(=S)NNC(=O)c1ccncc1	5	-2	-6	3	5
Cc1ccc(OC(C)C(=O)Nc2ccc(Cl)cn2)c([N+](=O)[O-])n1 (configuration not stated)	-1	0	10	12	-12
CCn1c(/N=C/c2ccccc2NS(=O)(=O)c2ccc(C)cc2)nc2ccccc21	·	13*	-2	·	·
COC(=O)[C@]1(CNS(=O)(=O)C2CC2)CC(=O)N(C)[C@@H]1c1ccccc1	-2	·	·	-3	1
COc1ccccc1CNC(=O)N1CCN(Cc2nc3ccccc3c(=O)[nH]2)CC1	6	·	·	5	-4
CC(OC(=O)c1cc(Br)ccc1O)C(=O)Nc1ccc(S(=O)(=O)N2CCCC2)cc1 (configuration not stated)	1	11*	24	-25	5
COc1cccc2cc(-c3nnc(SCC(=O)Nc4cc(C(F)(F)F)ccc4Cl)n3N)oc12	-7	11*	-7	-4	-4
O=S(=O)(NCCCCNS(=O)(=O)c1c(F)cccc1F)c1ccc2c(c1)OCCO2	-1	15*	-7	-12	3
O=S1(=O)c2c(NCc3ccco3)cccc2Oc2ccccc2CN1Cc1cn(Cc2ccc(F)cc2)nn1	1	·	·	-8	-1
S=C(Nc1ccc(Nc2ccccc2)cc1)NN1CCOCC1	1	0	-2	14	2
COc1cc(/C=N/NC(=O)Cc2csc(N3CCOCC3)n2)cc(OC)c1O	-10	15*	-6	-4	-45
COc1cc(OC)cc(N(C(=O)c2ccco2)C(C(=O)NC2CCCC2)c2ccc(N(C)C)cc2)c1 (configuration not stated)	-4	2	21	6	2
O=C(Nc1ccc(Cl)c(Cl)c1)c1ccc2c(c1)OCO2	0	37*	25	0	6
CCN1CCCCC(NC(=O)Cc2ccccc2)C1=O (configuration not stated)	-6	·	·	11	-6
